Experiments:
[1] = tested on: LEGO organoid PTCC (PTEN-/-; TP53-/-; CDKN2A-/-; CDKN2B-/-); experiment: bioluminescence (viable cell) signal fold change after vs before treatment, normalised to DMSO (ratio); higher = more tumour cell growth / less inhibition; details: 10 µM; treatment time 6 days
Protocol: (§1)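 Luc2-labelled iPSC-derived glioblastoma-like organoids (LEGOs, genotypes PT = PTEN-/-;TP53-/-, PTCC = plus CDKN2A/B-/-, PTN = plus NF1-/-) were treated with 10 uM drug for 6 days (applied every other day) at 37 C. Bioluminescence imaging was done before treatment and 2 days after the last dose. BLI signals were normalised to the DMSO control on the same day and then to the pre-treatment signal (N=3).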

[2] = tested on: LEGO organoid PTN (PTEN-/-; TP53-/-; NF1-/-); experiment: as above; details: 10 µM; treatment time 6 days
Protocol: as §1

Row | Compound | bioluminescence [1] | bioluminescence [2]
1 | CN=C(NC#N)NCCSCc1nc[nH]c1C [Cimetidine] | 2.25 | 1.65
2 | NCCS(=O)(=O)O [Taurine] | 0.71 | 0.673
3 | CN(C)C(=N)NC(=N)N [Metformin] | 1.89 | 2.37
4 | CC1(C)S[C@@H]2[C@H](NC(=O)[C@H](N)c3ccc(O)cc3)C(=O)N2[C@H]1C(=O)O.O.O.O [Amoxicillin trihydrate] | 2.36 | 0.841
5 | CN1CC(=O)N2[C@H](c3ccc4c(c3)OCO4)c3[nH]c4ccccc4c3C[C@@H]2C1=O [Tadalafil] | 1.47 | 0.562
6 | CNS(=O)(=O)CCc1ccc2[nH]cc(C3CCN(C)CC3)c2c1.Cl [Naratriptan hydrochloride] | 0.859 | 1.2
7 | CNCCCN1c2ccccc2CCc2ccccc21.Cl [Desipramine hydrochloride] | 0.744 | 1.22
8 | CNC(=O)c1cc(Oc2ccc(NC(=O)Nc3ccc(Cl)c(C(F)(F)F)c3)cc2)ccn1 [Sorafenib] | 0.105 | 0.285
9 | CCOC(=O)OC(C)OC(=O)[C@@H]1N2C(=O)[C@@H](NC(=O)[C@H](N)c3ccccc3)[C@H]2SC1(C)C.Cl (some centres undefined) [Bacampicillin hydrochloride] | 1.35 | 3.29
10 | CC(C)(Sc1cc(C(C)(C)C)c(O)c(C(C)(C)C)c1)Sc1cc(C(C)(C)C)c(O)c(C(C)(C)C)c1 [Probucol] | 0.73 | 0.748
11 | Nc1ncnc2c1ncn2[C@@H]1O[C@H](CO)[C@@H](O)[C@H]1OP(=O)(O)O [Adenosine-2'-monophosphate] | 1.96 | 1.26
12 | C[C@@H]1O[C@]2(CS1)CN1CCC2CC1.C[C@@H]1O[C@]2(CS1)CN1CCC2CC1.Cl.Cl.O [Cevimeline hydrochloride hemihydrate] | 1.04 | 0.522
13 | CCCCC1C(=O)N(c2ccccc2)N(c2ccccc2)C1=O [Phenylbutazone] | 1.76 | 2.68
14 | Cc1[nH]c(=O)c(C#N)cc1-c1ccncc1 [Milrinone] | 1.63 | 1.34
15 | CCN(CC)CCNC(=O)c1c(C)[nH]c(/C=C2\C(=O)Nc3ccc(F)cc32)c1C [Sunitinib] | 0.536 | 0.687
16 | NC(=O)c1ncn([C@@H]2O[C@H](CO)[C@@H](O)[C@H]2O)n1 [Ribavirin] | 1.89 | 0.822
17 | CCc1cc(/C(C)=N/OCc2ccc(C3CCCCC3)c(C(F)(F)F)c2)ccc1CN1CC(C(=O)O)C1 [Siponimod] | 2.91 | 0.811
18 | Cl.CN(C)CC\C=C1\c2ccccc2C=Cc2ccccc12 [Cyclobenzaprine hydrochloride] | 1.61 | 3.73
19 | CC1=C(CC(=O)O)c2cc(F)ccc2/C1=C\c1ccc(S(C)=O)cc1 (centres undefined) [Sulindac] | 1.38 | 1.47

Row | Compound | bioluminescence [1] | bioluminescence [2]
20 | Cl.NC12CC3CC(CC(C3)C1)C2 [Amantadine hydrochloride] | 1.07 | 3.32
21 | NNC(=O)c1ccncc1 [Isoniazid] | 0.847 | 1.06
22 | CN(C)CCOC(C)(c1ccccc1)c1ccccn1.O=C(O)CCC(=O)O (centres undefined) [Doxylamine succinate] | 1.17 | 0.999
23 | Cc1cc(C)nc(NS(=O)(=O)c2ccc(N)cc2)n1 [Sulfamethazine] | 0.645 | 1.03
24 | COc1ccc([C@@H]2CC(=O)c3c(O)cc(O[C@@H]4O[C@H](CO[C@@H]5O[C@@H](C)[C@H](O)[C@@H](O)[C@H]5O)[C@@H](O)[C@H](O)[C@H]4O)cc3O2)cc1O [Hesperidin] | 0.805 | 1.75
25 | CN1CCN(CCCN2c3ccccc3Sc3ccc(C(F)(F)F)cc32)CC1.Cl.Cl [Trifluoperazine dihydrochloride] | 1.31 | 1.23
26 | C[C@H](C(=O)O)c1cccc(C(=O)c2ccccc2)c1 [(S)-(+)-Ketoprofen] | 1.1 | 0.728
27 | CN1CCN2c3ncccc3Cc3ccccc3C2C1 (centres undefined) [Mirtazapine] | 1.47 | 0.789
28 | CCCNS(=O)(=O)Nc1ncnc(OCCOc2ncc(Br)cn2)c1-c1ccc(Br)cc1 [Macitentan] | 0.835 | 0.938
29 | COC(=O)N[C@H](C(=O)N[C@@H](Cc1ccccc1)[C@@H](O)CN(Cc1ccc(-c2ccccn2)cc1)NC(=O)[C@@H](NC(=O)OC)C(C)(C)C)C(C)(C)C.O=S(=O)(O)O [Atazanavir sulfate] | 0.573 | 6.56
30 | Oc1c(I)cc(Cl)c2cccnc12 [Clioquinol] | 1.47 | 2.47
31 | Nc1cccc2c1C(=O)N(C1CCC(=O)NC1=O)C2=O (centres undefined) [Pomalidomide] | 2.56 | 1.12
32 | CCc1nn(CCCN2CCN(c3cccc(Cl)c3)CC2)c(=O)n1CCOc1ccccc1.Cl [Nefazodone hydrochloride] | 1.12 | 0.52
33 | O=c1[nH]c(=O)n(C2CCCO2)cc1F (centres undefined) [Tegafur] | 1.14 | 0.727
34 | NC(=O)OCC(COC(N)=O)c1ccccc1 [Felbamate] | 3.87 | 0.547
35 | O=C1CCc2ccc(OCCCCN3CCN(c4cccc(Cl)c4Cl)CC3)cc2N1 [Aripiprazole] | 0.382 | 0.284
36 | CO[C@@H]1[C@H](N(C)C(=O)c2ccccc2)C[C@H]2O[C@]1(C)n1c3ccccc3c3c4c(c5c6ccccc6n2c5c31)C(=O)NC4 [Midostaurin] | 1.65 | 0.647
37 | Cc1ccc(C(=O)c2cc(O)c(O)c([N+](=O)[O-])c2)cc1 [Tolcapone] | 2.93 | 1.31
38 | N[C@@H](CC(=O)O)C(=O)O [L-Aspartic acid] | 1.1 | 0.451

Row | Compound | bioluminescence [1] | bioluminescence [2]
39 | C[C@]12C=CC(=O)C=C1CC[C@@H]1[C@@H]2[C@@H](O)C[C@@]2(C)[C@H]1CC[C@]2(O)C(=O)CO [Prednisolone] | 1.29 | 1.71
40 | CC(C)c1c(C(=O)Nc2ccccc2)c(-c2ccccc2)c(-c2ccc(F)cc2)n1CC[C@@H](O)C[C@@H](O)CC(=O)[O-].CC(C)c1c(C(=O)Nc2ccccc2)c(-c2ccccc2)c(-c2ccc(F)cc2)n1CC[C@@H](O)C[C@@H](O)CC(=O)[O-].[Ca+2] [Atorvastatin Calcium] | 0.222 | 0.0875
41 | CN(Cc1cnc2nc(N)nc(N)c2n1)c1ccc(C(=O)N[C@@H](CCC(=O)O)C(=O)O)cc1 [Methotrexate] | 1.34 | 0.813
42 | CNC(=O)c1cc(Oc2ccc(NC(=O)Nc3ccc(Cl)c(C(F)(F)F)c3)cc2)ccn1.Cc1ccc(S(=O)(=O)O)cc1 [Sorafenib tosylate] | 0.343 | 0.504
43 | CCn1c(=O)c2c(nc(/C=C/c3ccc(OC)c(OC)c3)n2C)n(CC)c1=O [Istradefylline] | 3.38 | 6.31
44 | CNCCCC1c2ccccc2C=Cc2ccccc21.Cl [Protriptyline hydrochloride] | 0.571 | 1.14
45 | Nc1nc(Cl)nc2c1ncn2[C@H]1C[C@H](O)[C@@H](CO)O1 [Cladribine] | 1.17 | 1.05
46 | CC(CN(C)C)CN1c2ccccc2CCc2ccccc21.O=C(O)/C=C\C(=O)O (centres undefined) [Trimipramine maleate] | 0.61 | 1.58
47 | Cl.O[C@@H](c1cc(C(F)(F)F)nc2c(C(F)(F)F)cccc12)[C@H]1CCCCN1 [Mefloquine hydrochloride] | 0.922 | 0.359
48 | CCc1c2c(nc3ccc(OC(=O)N4CCC(N5CCCCC5)CC4)cc13)-c1cc3c(c(=O)n1C2)COC(=O)[C@]3(O)CC [Irinotecan] | 2.25 | 0.884
49 | CC(=O)c1c(C)c2cnc(Nc3ccc(N4CCNCC4)cn3)nc2n(C2CCCC2)c1=O.O=S(=O)(O)CCO [Palbociclib Isethionate] | 2.84 | 1.14
50 | CCN(CC)CC#CCOC(=O)C(O)(c1ccccc1)C1CCCCC1 (centres undefined) [Oxybutynin] | 0.776 | 1.53
51 | Cl.CNCC\C=C1\c2ccccc2CCc2ccccc12 [Nortriptyline hydrochloride] | 0.717 | 0.835
52 | CC[C@@]1(O)C(=O)OCc2c1cc1n(c2=O)Cc2cc3c(CN(C)C)c(O)ccc3nc2-1.Cl [Topotecan hydrochloride] | 0.236 | 0.171
53 | CCCN[C@H]1CCc2nc(N)sc2C1.Cl.Cl.O [Pramipexole 2HCl Monohydrate] | 0.567 | 0.629
54 | CCCCCCCCc1ccc(CCC(N)(CO)CO)cc1.Cl [Fingolimod hydrochloride] | 1.07 | 0.473
55 | CC(C)Cc1ccc(C(C)C(=O)O)cc1 (centres undefined) [Ibuprofen] | 0.624 | 1.57
56 | C[C@]12C=CC(=O)C=C1CC[C@@H]1[C@@H]2C(=O)C[C@@]2(C)[C@H]1CC[C@]2(O)C(=O)CO [Prednisone] | 0.989 | 1.29
57 | Cc1cc2c(s1)Nc1ccccc1N=C2N1CCN(C)CC1 [Olanzapine] | 0.712 | 1.81

Source: the supplement of paper PMC10811239
